The text below walks through data of the supplement of paper PMC12494721.

Molecules are shown by their SMILES. Where a name gives a salt, the structure may show the parent alone.

In this experiment the test system is Ruminococcus gnavus DSM 108212. Description: fold change of Tryptamine concentration vs plate DMSO controls (fold change (ratio)); higher = more amine produced, active = hit call of the paper (significant change in both replicates, either direction). To be noted: incubation time: 27 h, anaerobic, 37 °C. An outline of the steps:
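Amines were quantified by LC–triple-quadrupole MS in dynamic MRM mode against external calibration curves, with drift correction within each batch. The samples were whole anaerobic mGAM cultures of four gut bacterial strains, grown for 27 h at 37 °C in 80 µL wells and extracted with cold acetonitrile/methanol with 0.1% formic acid, then centrifuged. Values are reported as fold change over DMSO controls on the same plate. The mean of 2 biological replicates is given.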
Regarding `CN[C@H](CC(C)C)C(=O)N[C@H]1C(=O)N[C@@H](CC(N)=O)C(=O)N[C@H]2C(=O)N[C@H]3C(=O)N[C@H](C(=O)N[C@H](C(=O)O)c4cc(O)cc(O)c4-c4cc3ccc4O)[C@H](O)c3ccc(c(Cl)c3)Oc3cc2cc(c3O[C@@H]2O[C@H](CO)[C@@H](O)[C@H](O)[C@H]2O[C@H]2C[C@](C)(N)[C@H](O)[C@H](C)O2)Oc2ccc(cc2Cl)[C@H]1O` [Vancomycin hydrochloride] (20 µM), the “fold change of Tryptamine concentration” value is 0.0491 (active).
As for `OC[C@H]1OC(O)[C@H](O)[C@H](O)[C@@H]1O` (stereo partly drawn) [D-allose] (50 µM), the figure is 0.896 (inactive); as for `COC1=CC(=O)C[C@@H](C)[C@]12Oc1c(Cl)c(OC)cc(OC)c1C2=O` [Griseofulvin] (20 µM), 0.993 (inactive).
As for `CN1CCN(CCCN2c3ccccc3Sc3ccc(C(F)(F)F)cc32)CC1` [Trifluoperazine dihydrochloride] (20 µM), the figure is 0.93 (inactive); as for `CCCN(CCC)S(=O)(=O)c1ccc(C(=O)O)cc1` [Probenecid] (20 µM), 1 (inactive).
As for `C#C[C@]1(O)CC[C@H]2[C@@H]3CCC4=CC(=O)CC[C@@H]4[C@H]3CC[C@@]21C` [Norethindrone] (20 µM), the figure is 1.03 (inactive).
For the compound `NC(=O)c1ncn([C@@H]2O[C@H](CO)[C@@H](O)[C@H]2O)n1` [Ribavirin] (20 µM), the “fold change of Tryptamine concentration” value was 0.994 (inactive).
Next, `Cc1c(O)cccc1C(=O)N[C@@H](CSc1ccccc1)[C@H](O)CN1C[C@H]2CCCC[C@H]2C[C@H]1C(=O)NC(C)(C)C` [Nelfinavir mesylate] (20 µM): 0.829 (inactive); `CC1(C)S[C@@H]2[C@H](NC(=O)Cc3ccccc3)C(=O)N2[C@H]1C(=O)O` [Benzylpenicillin sodium] (20 µM): 0.0412 (active); `COC(=O)Nc1nc2cc([S+]([O-])c3ccccc3)ccc2[nH]1` (centres undefined) [Oxfendazole] (20 µM): 1.04 (inactive).
Next, `CCCc1nc(C)c2c(=O)nc(-c3cc(S(=O)(=O)N4CCN(CC)CC4)ccc3OCC)[nH]n12` [Vardenafil] (20 µM): 1.05 (inactive); `NS(=O)(=O)c1cc(C(=O)O)cc(N2CCCC2)c1Oc1ccccc1` [Piretanide] (20 µM): 1.1 (inactive); `C[C@H]1C[C@@H]2[C@H]([C@@H](O)C[C@@]3(C)[C@H]2CC[C@]3(O)C(=O)CO)[C@@]2(C)C=CC(=O)C=C12` [Methylprednisolone, 6-alpha] (20 µM): 1.01 (inactive).
`Oc1ccc2ccccc2c1N=Nc1ccccc1` [Sudan I (1-phenylazo-2-hydroxynaphthalene)] (20 µM): the “fold change of Tryptamine concentration” value is 1.04 (inactive).
As for `CC(=O)OCC(=O)[C@@]1(O)CC[C@H]2[C@@H]3CCC4=CC(=O)CC[C@]4(C)[C@H]3[C@@H](O)C[C@@]21C` [Cortisol acetate] (20 µM), the figure is 0.979 (inactive); as for `CCN(CC)CCNc1ccc(CO)c2sc3ccccc3c(=O)c12` [Hycanthone] (20 µM), 0.917 (inactive); as for `CC(=O)NC[C@H]1CN(c2ccc(N3CCOCC3)c(F)c2)C(=O)O1` [Linezolid] (20 µM), 0.112 (active).
Next, `NNC(=O)c1ccncc1` [Isoniazid] (20 µM): 0.851 (inactive); `O=C(NCCO[N+](=O)[O-])c1cccnc1` [Nicorandil] (20 µM): 1.03 (inactive); `CC(=O)[C@H]1CC[C@H]2[C@@H]3CC=C4C[C@@H](O)CC[C@]4(C)[C@H]3CC[C@]12C` [Pregnenolone] (20 µM): 0.998 (inactive).
Next, `OC[C@@H](O)[C@@H](O)[C@H](O)[C@H](O)CO` [Mannitol] (50 µM): 0.975 (inactive); `CC[C@@]1(O)C(=O)OCc2c1cc1n(c2=O)Cc2cc3c(CN(C)C)c(O)ccc3nc2-1` [Topotecan] (20 µM): 0.998 (inactive).
Consider `CCCCc1ncc(/C=C(\Cc2cccs2)C(=O)O)n1Cc1ccc(C(=O)O)cc1` [Eprosartan mesylate] (20 µM), for which the “fold change of Tryptamine concentration” value is 0.998 (inactive).
In the case of `CCN(CC)CC(=O)Nc1c(C)cccc1C` [Lidocaine hydrochloride] (20 µM), the “fold change of Tryptamine concentration” value was 1.01 (inactive).
As for `CC(C)c1nc(CN(C)C(=O)N[C@H](C(=O)N[C@@H](Cc2ccccc2)C[C@H](O)[C@H](Cc2ccccc2)NC(=O)OCc2cncs2)C(C)C)cs1` [Ritonavir] (20 µM), the figure is 0.942 (inactive); as for `O=C(OCCOCCO)c1ccccc1Nc1cccc(C(F)(F)F)c1` [Etofenamate] (20 µM), 0.883 (inactive); as for `CCCCOc1ccc(CC(=O)NO)cc1` [Bufexamac] (20 µM), 1.02 (inactive).
As for `Cc1scc2c1N(C(=O)CN1CCN(C)CC1)c1ccccc1NC2=O` [Telenzepine dihydrochloride] (20 µM), the figure is 1.01 (inactive); as for `OC[C@H]1O[C@H](O[C@H]2O[C@H](CO)[C@@H](O)[C@H](O)[C@H]2O)[C@H](O)[C@@H](O)[C@@H]1O` [Trehalose] (50 µM), 1.09 (inactive); as for `NCCCC(O)(P(=O)(O)O)P(=O)(O)O` [Alendronate sodium] (20 µM), 1.05 (inactive).
As for `CC(=O)Nc1ccc(CC(=O)O)cc1` [Actarit] (20 µM), the figure is 0.992 (inactive).
Regarding `CCCCc1cc2ccccc2c(OCCN(C)C)n1` [Dimethisoquin hydrochloride] (20 µM), the “fold change of Tryptamine concentration” value is 0.91 (inactive).
Next, `CC[C@H]1OC(=O)C[C@@H](O)[C@H](C)[C@@H](O[C@@H]2O[C@H](C)[C@@H](O[C@H]3C[C@@](C)(O)[C@@H](O)[C@H](C)O3)[C@H](N(C)C)[C@H]2O)[C@@H](CC=O)C[C@@H](C)C(=O)/C=C/C(C)=C/[C@@H]1CO[C@@H]1O[C@H](C)[C@@H](O)[C@@H](OC)[C@H]1OC` [Tylosin] (20 µM): 0.0892 (active).
Next, `CN(C)CCC=C1c2ccccc2C=Cc2ccccc21` [Cyclobenzaprine hydrochloride] (20 µM): 0.915 (inactive); `CC(=C(CCO)SSCC1CCCO1)N(C=O)Cc1cnc(C)nc1N` (stereo in doubt) [Fursultiamine hydrochloride] (20 µM): 0.969 (inactive).
Next, `CCOC(=O)O[C@]1(C(=O)OCCl)CC[C@H]2[C@@H]3CCC4=CC(=O)C=C[C@]4(C)[C@H]3[C@@H](O)C[C@@]21C` [Loteprednol etabonate] (20 µM): 1.01 (inactive).
On to `N[C@@H](CSCCCO)C(=O)O` [Fudosteine] (20 µM), for which the “fold change of Tryptamine concentration” value was 1 (inactive).
For the compound `CC1=C(C)C(=O)C(C(CCCCCC(=O)O)c2ccccc2)=C(C)C1=O` (centres undefined) [Seratrodast] (20 µM), the “fold change of Tryptamine concentration” value was 0.908 (inactive).
Next, `C[C@]12C=CC(=O)C=C1CC[C@@H]1[C@@H]2C(=O)C[C@@]2(C)[C@H]1CC[C@]2(O)C(=O)CO` [Prednisone] (20 µM): 1.04 (inactive).
